# Sampled rows, rich in hits. Any-hit rate of the full collection: about 6.1%.
# D1 antag: human D1 dopamine receptor antagonism. P21728. HEK293 TREx D1 cells, calcium flux, dopamine EC80; hits give low values. activity change, negative = inhibition, % at 10 µM. 3.2% of 360,000 active; in the data active = activity change below about -30%; also: % is scaled to controls: 0 for no effect and ±100 for the full control effect
# Target sequence (P21728 whole entry, looked up): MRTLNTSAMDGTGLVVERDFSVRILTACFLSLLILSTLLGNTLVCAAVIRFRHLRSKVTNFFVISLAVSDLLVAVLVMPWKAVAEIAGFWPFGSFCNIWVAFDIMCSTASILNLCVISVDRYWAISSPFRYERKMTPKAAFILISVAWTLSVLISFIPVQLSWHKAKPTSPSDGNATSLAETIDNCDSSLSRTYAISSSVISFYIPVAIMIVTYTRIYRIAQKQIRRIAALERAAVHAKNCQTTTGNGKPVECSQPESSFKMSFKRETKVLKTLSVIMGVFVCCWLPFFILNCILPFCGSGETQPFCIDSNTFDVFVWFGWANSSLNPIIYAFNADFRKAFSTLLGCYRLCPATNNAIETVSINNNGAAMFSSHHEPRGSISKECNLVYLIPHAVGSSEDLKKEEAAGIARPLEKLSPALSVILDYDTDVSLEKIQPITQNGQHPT
#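 Antagonism measured as reduced calcium response to an EC80 dopamine addition following 180 s compound pre-read; cells were inducible HEK293 Trex D1 plated overnight at 30 C, read kinetically at 1 cycle/sec.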
# D3 antag: blocks the human D3 dopamine receptor | D3R cells, DiscoveRx beta-arrestin luminescence, antagonist mode; hits give low values | 2.5% of 360,000 active | P35462 | max response, negative = inhibition, % | AID 652054; in the data active = max response below about -50%; inconclusive = no clear call, values can overlap the other calls; also: % is scaled to controls: 0 for no effect and ±100 for the full control effect
#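 Cells plated overnight at 1500 cells/well, then exposed to library compounds with dopamine controls for 90 minutes at 37 degrees C. DiscoveRx reagent added for 30–60 minutes at room temperature; luminescence read, quantitative HTS format.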
# D1 PAM: potentiators of human D1 dopamine receptor; HEK293 TREx D1 cells, calcium flux, dopamine EC20 potentiation; potentiation, % at 10 µM; P21728; 0.036% of 360,000 active; in the data active = potentiation above about 30%; also: 0% is about no effect
# DRD3 agonist: D3 dopamine receptor (human) agonism | P35462 | D3R DiscoveRx beta-arrestin cells, luminescence, 90 min | max activation, % | 0.58% of 410,000 active | AID 652048; in the data active = max activation above about 30%; also: 0% is about no effect
#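 Cells at 1500/well, incubated overnight, then treated with pinned compounds (dopamine as control) for 90 min at 37 degrees C. DiscoveRx reagent added for 30 - 60 minutes at room temperature; luminescence read.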
# D1 ag: human D1 receptor agonism. P21728. HEK293 T-REx D1 cells, calcium flux, agonist mode. activation, % at 2 µM. 1% of 360,000 active; in the data active = activation above about 30%; also: 0% is about no effect
#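 Tetracycline-induced HEK293 TREx D1 cells, force-coupled to calcium signalling, were dye-loaded with a no-wash calcium kit. Compound was pin-added after a 10 s baseline. Fluorescence was read kinetically at 1 cycle/s for 180 s, with calcium rises flagged as agonism.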
# Numbers without * were called inactive; ? = inconclusive; . = not tested or not shown.
SMILES,D1 antag,D3 antag,D1 PAM,DRD3 agonist,D1 ag
Cc1ccc(C(=O)NC(=S)Nc2cccc(NC(=O)c3ccccc3)c2)cc1[N+](=O)[O-],-9.6,-67.5*,-11.1,-8.2,3.7
CCOc1ccc(C(=O)OCc2cc(=O)n3nc(C4CCCCC4)sc3n2)cc1,-5.3,.,-3.2,0.4,6.9
CC(=O)Nc1c(C)nn(-c2ccccc2)c1N1CCC(C(=O)Nc2cccc(C(F)(F)F)c2)CC1,-26.8,.,0.8,2.0,1.7
CCc1ccc(S(=O)(=O)c2nnn3c2nc(Nc2cc(OC)ccc2OC)c2sccc23)cc1,12.2,.,-1.8,8.9,-0.2
Cc1ccc(NC(=O)C2CCN(S(=O)(=O)c3ccc(Cl)c(C(F)(F)F)c3)CC2)nc1,-39.1*,-11.8,-6.2,-9.0,0.6
CCOc1ccc(Sc2cc(C(=O)NCc3ccccc3Cl)c3ccccc3n2)cc1,-36.5*,.,-2.5,0.5,3.9
CN1CCN(c2ccc([N+](=O)[O-])cc2NC(=O)c2ccccc2Cl)CC1,0.9,-5.3,-6.8,-1.7,2.4
O=C(NCc1cccnc1)c1nn(-c2ccccc2F)nc1CO,4.0,.,2.5,-13.4,0.2
COc1ccc(-n2nnnc2C(c2cccc3ccccc23)N2CCN(C/C=C/c3ccccc3)CC2)cc1 (stereo unspecified),.,-92.0*,.,-23.8,.
O=C(CCCCCn1c(=S)[nH]c2ccc(N3CCOCC3)cc2c1=O)NC1CCN(Cc2ccccc2)CC1,-31.8*,-17.4,-8.2,-14.7,0.5
Cc1ccccc1C(=O)Nc1nc(-c2nnn(-c3ccc(C(C)C)cc3)c2C)ns1,-26.6,.,-2.8,1.4,5.1
Cc1ccccc1CSCC(=O)N/N=C/c1cccs1,-41.3*,13.6,-8.2,2.9,5.9
c1ccc(CN2OCC3Cn4c(nc5ccccc54)C32)cc1 (stereo unspecified),32.6,2.1,-3.0,14.7,1.9
COc1cc(C(CCN2CCN(c3ccccc3)CC2)c2c(OC)cc(OC)c3c(C)cc(=O)oc23)cc(OC)c1OC (stereo unspecified),-81.2*,-120.5*,-13.3,-74.5,0.4
O=C(CC1C(=O)NCCN1Cc1cccc(F)c1)NCCCN1CCCC1=O (stereo unspecified),-0.7,12.2,-9.1,3.3,-0.6
Cc1ccc(NC(=O)CSc2nnc3[nH]c(=O)cc(-c4ccccc4)n23)cc1Cl,.,.,-0.5,0.1,2.9
c1ccc2c(c1)OCC(CN1CCCCC1)O2 (stereo unspecified),.,.,.,-11.0,.
CC1(Br)C(Sc2ccccc2[N+](=O)[O-])=Nc2ccccc21 (stereo unspecified),.,-50.7*,.,-13.3,.
O=C(NCCCN1CCOCC1)c1ccccc1N1C(=O)[C@@H]2Cc3c([nH]c4ccccc34)C(c3cccc(Cl)c3)N2C1=O (stereo partly specified),-46.2*,-7.8,-8.6,-0.6,9.6
CC(=O)C[C@H]1c2ccccc2S(=O)(=O)N1C1CCCC1,.,-167.8*,.,-26.6,.
CCOC(=O)N1CCN(CC(O)COc2ccc(-c3ccccc3)cc2)CC1 (stereo unspecified),-31.4*,9.1,-3.7,12.6,7.9
Cc1cccc(NC(=O)C2CCN(S(=O)(=O)c3ccc4c(c3)OCCO4)CC2)n1,1.8,-53.6*,-3.8,-4.8,12.0
CCSc1nc2c([nH]c3ccccc32)c(=O)n1-c1ccc(OC)cc1,-0.7,.,-5.7,-3.3,1.9
N#Cc1nc(Nc2cccc([N+](=O)[O-])c2)nc(NC2CCCC2)n1,-18.1,.,-5.1,.,7.7
CCOc1ccc2[nH]c(SCC(=O)OC)c([N+](=O)[O-])c2c1,-22.3,-53.4*,-3.3,-12.6,6.9
SMILES,D1 antag,D3 antag,D1 PAM,DRD3 agonist,D1 ag
CCC(SC1=NCCS1)C(=O)Nc1ccc(S(N)(=O)=O)cc1 (stereo unspecified),-45.8*,-21.6,-11.8,-15.2,7.8
COc1cccc(-c2noc(C3CCCN(C(=O)CC(C)(C)C)C3)n2)c1 (stereo unspecified),-66.8*,-6.1,-6.5,0.5,2.4
COc1ccccc1C1CCN(Cc2cccc([N+](=O)[O-])c2)CC1,-15.7,-94.7*,-1.5,-23.0,5.7
CCC(C)NC(=O)CSc1nc2cc3c(cc2c(=O)n1CCCC(=O)NCCc1ccc(OC)c(OC)c1)OCO3 (stereo unspecified),-4.9,.,-2.2,6.2,2.1
O=[N+]([O-])c1ccc(NN=Cc2ccccc2)nc1,.,-19.0,.,-8.8,.
C/C(=N/NC(N)=S)c1cc2ccc(O)cc2oc1=O,5.6,37.6,-4.7,8.0,5.6
N#Cc1cc([N+](=O)[O-])ccc1N1CCN(c2ccccc2O)CC1,-30.2*,-16.9,-13.0,0.2,24.0
COc1cccc(/C=C/C(=O)NNC(=O)c2ccccc2)c1OC,.,-18.2,.,0.1,.
CCOc1ccccc1-c1nc(CN2CCCN(C(=O)c3ccco3)CC2)c(C)o1,-67.5*,-78.8*,-4.3,-39.7,-2.2
CCOc1ccccc1Cn1c(=O)sc2ccccc21,-1.5,4.3,-0.6,-4.5,1.8
COc1ccc(OC)c(NC(=O)c2c(NCc3ccc(OC)c(OC)c3)sc3c2CCC(C)C3)c1 (stereo unspecified),0.7,.,-3.2,-6.4,-0.5
CC(=O)Nc1ccc(S(=O)(=O)NNC(=O)COc2ccc(Cl)cc2Cl)cc1,1.3,7.0,4.2,1.3,2.3
COCCNC(=O)C(c1ccc(C)cc1)N(Cc1ccco1)C(=O)CCC(=O)Nc1ccccn1 (stereo unspecified),6.8,-89.5*,0.4,-9.8,1.2
O=C(O)C1CCCCC1C(=O)Nc1ccccc1Nc1ccccc1 (stereo unspecified),-41.0*,-14.6,-7.5,-3.2,3.2

# Source: PubChem
